Measured values taken from PubChem BioAssay.
Calls of active or inactive are those of the source. Unless noted, no rule for the calls is given here.

What was measured:
[1] = resazurin metabolic signal in HepG2 cells – cell-based, resazurin fluorescence, 24 h, PK04 Diversity Set, profiling panel (AID 1172); conditions: HepG2 viability, higher = more signal; also: test concentration not given here
[2] = budding yeast growth changes without added modifier – OD600, strain BY4716, 24 h, basal condition, primary screen (AID 1173); conditions: S. cerevisiae BY4716 growth, OD600, 24 h; higher = more signal, called active from +8 up or from −8 down
[3] = viability profiling in MM1S myeloma cells – cell-based, resazurin fluorescence, basal, 24 h, PK04 Diversity Set, profiling panel (AID 1174); conditions: higher = more signal, called active from +8 up or from −8 down;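 also: MM1S multiple myeloma cell line; test concentration not given here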
[4] = molecular target: Dihydroorotate dehydrogenase (quinone), mitochondrial (Plasmodium falciparum (isolate 3D7)) (UniProt Q08210); assay: inhibition of P. falciparum DHODH – biochemical, C-terminal His tag, absorbance 600 nm, primary screen (AID 1175); conditions: PfDHODH enzyme, DCIP absorbance 600 nm; higher = more signal, called active from +8 up or from −8 down;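 also: recombinant parasite enzyme with a five histidine tag at its C terminus; test concentration not given here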
Chain of Dihydroorotate dehydrogenase (quinone), mitochondrial (Plasmodium falciparum (isolate 3D7)) (Q08210 whole entry, looked up): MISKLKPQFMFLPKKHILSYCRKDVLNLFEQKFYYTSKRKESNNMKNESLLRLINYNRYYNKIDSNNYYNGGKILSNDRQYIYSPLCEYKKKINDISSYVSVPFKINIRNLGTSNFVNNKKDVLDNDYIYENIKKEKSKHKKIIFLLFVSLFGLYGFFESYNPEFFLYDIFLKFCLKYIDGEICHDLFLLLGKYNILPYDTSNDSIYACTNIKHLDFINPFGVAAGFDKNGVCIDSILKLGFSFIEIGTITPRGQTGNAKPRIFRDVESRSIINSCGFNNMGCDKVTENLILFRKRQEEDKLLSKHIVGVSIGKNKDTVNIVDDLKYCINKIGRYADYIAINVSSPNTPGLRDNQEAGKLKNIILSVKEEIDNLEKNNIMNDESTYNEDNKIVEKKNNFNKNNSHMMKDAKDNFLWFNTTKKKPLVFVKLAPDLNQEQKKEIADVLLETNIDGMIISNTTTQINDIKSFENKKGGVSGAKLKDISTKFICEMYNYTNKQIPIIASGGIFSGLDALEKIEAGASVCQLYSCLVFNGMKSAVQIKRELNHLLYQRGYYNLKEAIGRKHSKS

[5] = inhibition of PAO1 biofilm formation – strain PAO1, LB-PBS medium, absorbance 600 nm, primary screen (AID 1176); also: test concentration not given here; conditions: P. aeruginosa PAO1 growth/biofilm, A600, 12 h; higher = more signal
[6] = growth modulation of vineyard yeast isolate – strain RM11-1a, OD600, basal, 24 h, primary screen (AID 1177);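 also: cultures grown under basal conditions with no added stressor; test concentration not given here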; conditions: S. cerevisiae RM11-1a growth, OD600, 24 h; higher = more signal, called active from +8 up or from −8 down
[7] = growth of efflux-deficient E. coli DRC39 – strain DRC39, OD650, 24 h, E. coli filamentation inducers, primary screen (AID 1178);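 also: growth measured as culture turbidity by optical density at 650 nm; test concentration not given here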; conditions: E. coli DRC39 acrAB, higher = more signal, called active from +8 up or from −8 down
[8] = growth of efflux-deficient E. coli DRC39 – strain DRC39, OD650, 48 h, E. coli filamentation inducers, primary screen (AID 1179);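 also: screen aims at cell division blockers that make cells filament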; conditions: E. coli DRC39 delta-acrAB growth, higher = more signal, called active from +8 up or from −8 down
[9] = viability profiling in RPMI8226 myeloma cells – cell-based, resazurin fluorescence, basal, 24 h, PK04 Diversity Set, profiling panel (AID 1180); conditions: higher = more signal;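 also: RPMI8826 multiple myeloma cell line at 5000 cells per well; test concentration not given here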
[10] = molecular target: E3 ubiquitin-protein ligase XIAP (Homo sapiens) (UniProt P98170); assay: small molecules binding XIAP protein – biophysical, small-molecule microarray, fluorescence 635 nm, primary screen (AID 1181); conditions: higher = more signal;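 also: score merges 667 nm emission and signal to noise over triplicate slides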
Chain of E3 ubiquitin-protein ligase XIAP (Homo sapiens) (P98170 whole entry, looked up): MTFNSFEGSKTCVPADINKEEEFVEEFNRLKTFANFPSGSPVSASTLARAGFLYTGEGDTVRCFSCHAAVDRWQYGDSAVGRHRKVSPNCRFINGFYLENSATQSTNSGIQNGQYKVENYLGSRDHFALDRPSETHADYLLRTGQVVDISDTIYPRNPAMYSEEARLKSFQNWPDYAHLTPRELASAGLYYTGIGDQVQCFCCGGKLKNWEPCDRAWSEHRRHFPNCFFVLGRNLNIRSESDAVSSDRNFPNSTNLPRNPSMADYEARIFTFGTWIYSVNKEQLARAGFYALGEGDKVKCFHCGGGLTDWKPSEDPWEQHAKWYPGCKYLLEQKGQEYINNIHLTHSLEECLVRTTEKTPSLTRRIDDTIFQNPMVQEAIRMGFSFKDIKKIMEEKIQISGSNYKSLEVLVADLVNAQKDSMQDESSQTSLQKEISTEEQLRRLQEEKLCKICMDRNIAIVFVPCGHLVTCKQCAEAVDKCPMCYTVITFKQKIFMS

Compound	z-score [1]	z-score [2]	z-score [3]	composite z-score [4]	z-score [5]	z-score [6]	z-score [7]	z-score [8]	z-score [9]	composite z-score [10]
CO[C@@H]1COC(=O)[C@@H](C)COC(=O)[C@@H](C)NC(=O)CC=C[C@@H]1C	-0.373	-0.792 (inactive)	1.2 (inactive)	-4.92 (inactive)	-0.136 (inactive)	-1.99 (inactive)	-0.98 (inactive)	-1.13 (inactive)	0.635	-0.271
CCOC(=O)[C@H](CC(C)C)NC(=O)CCC1CC(OC(=O)NCc2cccc3ccccc23)CC2(CCCC(COC(=O)NCCc3ccc(Cl)cc3)O2)O1 (stereo not given in full)	0.568	-1.89 (inactive)	1.15 (inactive)	-1.16 (inactive)	0.262 (inactive)	-1.2 (inactive)	0.389 (inactive)	-0.214 (inactive)	1.3	-0.0559
COc1ccc(O[C@H]2C=C[C@@H](c3ccccc3)O[C@@H]2COC(=O)CCC(C)=NOC[C@@H](O)[C@H]2O[C@@H]3OC(C)(C)O[C@@H]3[C@H]2O)cc1	0.0784	-0.727 (inactive)	0.0383 (inactive)	-1.15 (inactive)	-0.348 (inactive)	0.28 (inactive)	1.18 (inactive)	-1.02 (inactive)	1.04	-0.0559
CCc1cc2c(nc1CC)CCN(CCC(C)=NO[C@H](C)c1cn([C@H](CO)Cc3ccccc3)nn1)C2	-0.605	-0.0397 (inactive)	-0.376 (inactive)	1.07 (inactive)	-0.503 (inactive)	-0.0857 (inactive)	-1.4 (inactive)	-1.17 (inactive)	-0.162	0.204
CCOC(=O)NN=C1C[C@@H](O)[C@@H](O)[C@@H]2[C@@H]3C(=O)N(Cc4ccc5c(c4)OCO5)C(=O)[C@@H]3CC[C@H]12	0.514	0.923 (inactive)	-0.343 (inactive)	0.005 (inactive)	-0.981 (inactive)	0.169 (inactive)	0.298 (inactive)	0.19 (inactive)	0.3	-0.0294
CCOC(=O)[C@H](CC(C)C)NC(=O)CCC1CC(OC(=O)NCc2cccc3ccccc23)CC2(CCCC(COC(=O)NCCC(C)C)O2)O1 (stereo not given in full)	0.232	-2.17 (inactive)	0.771 (inactive)	-2.64 (inactive)	0.131 (inactive)	-3.91 (inactive)	-0.259 (inactive)	-0.457 (inactive)	-0.286	0.117
CCOC(=O)[C@H](CC(C)C)NC(=O)CCC1CC(OC(=O)NCCc2ccc(F)cc2)CC2(CCCC(COC(=O)NCC3CCCCC3)O2)O1 (stereo not given in full)	1.1	0.776 (inactive)	0.0789 (inactive)	-0.161 (inactive)	0.201 (inactive)	-0.547 (inactive)	-0.0313 (inactive)	-1.02 (inactive)	0.738	-0.153
CCN1C(=O)[C@@H]2[C@H]3C(=CC[C@@H]2C1=O)C1(OCCCO1)[C@H]1O[C@H]1[C@H]3O	-2.61	-9.39 (active)	-8.78 (active)	-18.3 (active)	2.64 (inactive)	1.15 (inactive)	-0.124 (inactive)	-0.985 (inactive)	-5.89	-0.141
O=C1C[C@@H](O)[C@@H](O)[C@@H]2[C@@H]3C(=O)N(c4cccc(Oc5ccccc5)c4)C(=O)[C@@H]3CC[C@H]12	0.0515	0.251 (inactive)	0.0257 (inactive)	0.0371 (inactive)	-0.601 (inactive)	0.132 (inactive)	-0.539 (inactive)	-0.389 (inactive)	0.0381	-0.0448
CCN1C(=O)[C@H]2[C@H]3[C@H](O)[C@H](O)CC(=NOCC(C)C)[C@@H]3CC[C@H]2C1=O	0.424	-0.18 (inactive)	-0.243 (inactive)	-0.423 (inactive)	0.99 (inactive)	-0.589 (inactive)	-0.556 (inactive)	-1.86 (inactive)	0.279	-0.0696
CC(=O)OC[C@H]1OC(ON=CC[C@@H]2C=C[C@H](OC(C)=O)[C@@H](COC(C)=O)O2)[C@H](OC(C)=O)[C@@H](OC(C)=O)[C@@H]1OC(C)=O (stereo not given in full)	0.186	0.352 (inactive)	-0.919 (inactive)	-0.753 (inactive)	-0.0903 (inactive)	-0.618 (inactive)	0.938 (inactive)	0.583 (inactive)	0.169	0.0982
CC(C)(C)N1C(=O)[C@H]2[C@H]3[C@H](O)[C@H](O)CC(=NOCc4ccccc4)[C@H]3CC[C@H]2C1=O	-0.211	-0.565 (inactive)	0.0488 (inactive)	-0.192 (inactive)	-0.237 (inactive)	-0.786 (inactive)	0.184 (inactive)	0.332 (inactive)	0.237	-0.102
CO[C@H]1COC(=O)[C@@H]2CCCN2C(=O)CC=C[C@@H](C)[C@H](OC)COC(=O)[C@@H](OCc2ccccc2)C=C[C@@H]1C	-0.416	-1.72 (inactive)	1.58 (inactive)	-2.88 (inactive)	-1.01 (inactive)	-0.965 (inactive)	0.421 (inactive)	0.29 (inactive)	0.552	-0.284
CCCNC(=O)OC[C@H]1O[C@H](CCON=Cc2ccc(C(=O)N3[C@H](c4ccc(C)cc4)[C@@H](C)CC[C@H]3C(=O)OC)cc2)C=C[C@@H]1Oc1ccc(OC)cc1	-0.73	1.85 (inactive)	-0.686 (inactive)	0.415 (inactive)	0.511 (inactive)	0.729 (inactive)	0.567 (inactive)	0.353 (inactive)	-0.203	0.0623
O=C1C[C@@H](O)[C@@H](O)[C@@H]2[C@@H]3C(=O)N(Cc4ccc5c(c4)OCO5)C(=O)[C@@H]3CC[C@H]12	0.201	0.0442 (inactive)	-0.0254 (inactive)	-0.564 (inactive)	-0.0121 (inactive)	-0.545 (inactive)	-0.494 (inactive)	-0.389 (inactive)	-0.0372	-0.152
COCOc1ccc(Br)cc1C(=O)[C@@H]1O[C@H]1c1cccc(OC)c1	-0.0514	-8.36 (active)	-1.86 (inactive)	0.0095 (inactive)	-0.257 (inactive)	0.45 (inactive)	0.534 (inactive)	0.35 (inactive)	-0.516	0.184
CO[C@H]1COC(=O)CC=C[C@H](C)COC(=O)[C@@H](C)NC(=O)CC=C[C@@H]1C	-0.251	-0.695 (inactive)	1.31 (inactive)	-0.412 (inactive)	-0.16 (inactive)	-0.652 (inactive)	0.33 (inactive)	-1.21 (inactive)	0.961	0.0297
CCN1C(=O)[C@H]2[C@H]3[C@H](O)[C@H](O)CC(=NOC[C@H]4O[C@H](c5ccccc5)C=C[C@@H]4Oc4ccc(OC)cc4)[C@@H]3CC[C@H]2C1=O	-0.985	-0.933 (inactive)	-0.641 (inactive)	-0.953 (inactive)	0.241 (inactive)	0.635 (inactive)	0.602 (inactive)	0.923 (inactive)	-1.04	0.0617
C#CCCCON=C1C[C@@H](O)[C@@H](O)[C@@H]2[C@@H]3C(=O)N(c4ccc(F)cc4F)C(=O)[C@@H]3CC[C@@H]12	1.49	-0.652 (inactive)	0.225 (inactive)	-0.278 (inactive)	-1.25 (inactive)	-1.07 (inactive)	-0.0313 (inactive)	-0.152 (inactive)	0.33	-0.0786
C#CCCCON=C1C[C@@H](O)[C@@H](O)[C@@H]2[C@@H]3C(=O)N(c4cccc(Oc5ccccc5)c4)C(=O)[C@@H]3CC[C@H]12	0.331	-0.351 (inactive)	1.08 (inactive)	-1.48 (inactive)	0.553 (inactive)	-0.0064 (inactive)	0.899 (inactive)	0.401 (inactive)	1.94	-0.0832
CC(=O)OC[C@H]1O[C@H](CC=NO[C@H](C)c2cn([C@H](CO)Cc3ccccc3)nn2)C=C[C@@H]1OC(C)=O	0.242	1.53 (inactive)	-0.376 (inactive)	0.53 (inactive)	0.642 (inactive)	1.57 (inactive)	-0.182 (inactive)	-0.554 (inactive)	0.103	0.699
CCOC(=O)[C@H](CC(C)C)NC(=O)CCC1CC(OC(=O)NCc2ccc3c(c2)OCO3)CC2(CCCC(COC(=O)NCC(c3ccccc3)c3ccccc3)O2)O1 (stereo not given in full)	0.842	0.724 (inactive)	0.56 (inactive)	0.125 (inactive)	-0.306 (inactive)	0.786 (inactive)	0.304 (inactive)	0.321 (inactive)	0.509	-0.17
O=C1C[C@@H](O)[C@@H](O)[C@@H]2[C@@H]3C(=O)N(C[C@@H]4CCCO4)C(=O)[C@@H]3CC[C@H]12	-0.57	-0.189 (inactive)	-0.0898 (inactive)	0.602 (inactive)	-0.744 (inactive)	0.739 (inactive)	0.343 (inactive)	0.17 (inactive)	-0.449	-0.28
COC(=O)[C@@H]1CC[C@H](C)[C@@H](c2ccc(C)cc2)N1C(=O)c1ccc(C=NO[C@H](C)c2cn([C@H](CO)Cc3ccccc3)nn2)cc1	-1.32	0.0789 (inactive)	0.534 (inactive)	0.271 (inactive)	-0.598 (inactive)	0.59 (inactive)	-1.28 (inactive)	-1.03 (inactive)	0.641	-0.102
O=C1C2=CC[C@H]3C(=O)N(c4cccc(Oc5ccccc5)c4)C(=O)[C@H]3[C@H]2[C@H](O)[C@@H]2O[C@H]12	-1.02	-1.72 (inactive)	-6.54 (inactive)	-1.2 (inactive)	-0.261 (inactive)	-0.0295 (inactive)	-0.392 (inactive)	-0.281 (inactive)	-3.76	0.0506
